Source: the supplement of paper PMC4466140

These binders were tested against AgAbp1 (assay: SPOT peptide array binding signal intensity (averaged, normalized) (arbitrary units (background-subtracted, floor 0; scale differs between SH3 domains)); higher = stronger binding of the SH3 domain to the peptide).
Procedure, shortened: (§1)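 Binding signal is given in arbitrary units that differ between domains and is the normalized, background-subtracted spot intensity averaged across replicates. Each GST-SH3 fusion from one of four yeast species was made in E. coli BL21(DE3), purified on glutathione Sepharose and incubated at 10 μg/ml overnight at 4°C on cellulose-bound synthetic 15-mer peptides in which cysteines were replaced by serines. Detection used anti-GST antibody, an HRP anti-mouse secondary and luminol, followed by imaging and Genespotter quantification.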
In the case of KKEKKPPKIPKKVYT, the “SPOT peptide array binding signal intensity” value is reported as 2950.

Each binder was assayed against AgBbc1 in the same assay as above.
Procedure, shortened: as §1
For KKEKKPPKIPKKVYT, the “SPOT peptide array binding signal intensity” value was 9.5.

The binders below were run against AgBem1-D1 in the same assay as above.
Procedure, shortened: as §1
With KKEKKPPKIPKKVYT the “SPOT peptide array binding signal intensity” value was 8.

The binders below were run against AgBzz1-D1 in the same assay as above.
Procedure, shortened: as §1
KKEKKPPKIPKKVYT was tested, and the “SPOT peptide array binding signal intensity” value was 253.

What follows are binders tested against AgBzz1-D2 in the same assay as above.
Procedure, shortened: as §1
For KKEKKPPKIPKKVYT, the “SPOT peptide array binding signal intensity” value was 43.

What follows are binders tested against AgCyk3 in the same assay as above.
Procedure, shortened: as §1
In the case of KKEKKPPKIPKKVYT, the “SPOT peptide array binding signal intensity” value is reported as at most 0.

These binders were tested against AgFus1 in the same assay as above.
Procedure, shortened: as §1
In the case of KKEKKPPKIPKKVYT, the “SPOT peptide array binding signal intensity” value is reported as 1.

Each binder was assayed against AgHof1 in the same assay as above.
Procedure, shortened: as §1
KKEKKPPKIPKKVYT was tested, and the “SPOT peptide array binding signal intensity” value was 29.2.

The binders below were run against AgHse1 in the same assay as above.
Procedure, shortened: as §1
KKEKKPPKIPKKVYT was tested, and the “SPOT peptide array binding signal intensity” value was 35.5.

The binders below were run against AgLsb1 in the same assay as above.
Procedure, shortened: as §1
KKEKKPPKIPKKVYT was tested, and the “SPOT peptide array binding signal intensity” value was at most 0.

Each binder was assayed against AgLsb4 in the same assay as above.
Procedure, shortened: as §1
For KKEKKPPKIPKKVYT, the “SPOT peptide array binding signal intensity” value was 1.5.

These binders were tested against AgMyo5 in the same assay as above.
Procedure, shortened: as §1
KKEKKPPKIPKKVYT was tested, and the “SPOT peptide array binding signal intensity” value was at most 0.

The binders below were run against AgNbp2 in the same assay as above.
Procedure, shortened: as §1
In the case of KKEKKPPKIPKKVYT, the “SPOT peptide array binding signal intensity” value is reported as 19.

These binders were tested against AgRvs167 in the same assay as above.
Procedure, shortened: as §1
In the case of KKEKKPPKIPKKVYT, the “SPOT peptide array binding signal intensity” value is reported as 2.5.

These binders were tested against AgSho1 in the same assay as above.
Procedure, shortened: as §1
KKEKKPPKIPKKVYT was tested, and the “SPOT peptide array binding signal intensity” value was 5.

These binders were tested against AgSla1-D1-D2 in the same assay as above.
Procedure, shortened: as §1
For KKEKKPPKIPKKVYT, the “SPOT peptide array binding signal intensity” value was at most 0.

The binders below were run against AgSla1-D3 in the same assay as above.
Procedure, shortened: as §1
In the case of KKEKKPPKIPKKVYT, the “SPOT peptide array binding signal intensity” value is reported as 4.5.

These binders were tested against CaAbp1-D1 in the same assay as above.
Procedure, shortened: as §1
For KKEKKPPKIPKKVYT, the “SPOT peptide array binding signal intensity” value was 892.

What follows are binders tested against CaAbp1-D2 in the same assay as above.
Procedure, shortened: as §1
KKEKKPPKIPKKVYT was tested, and the “SPOT peptide array binding signal intensity” value was 1670.

Each binder was assayed against CaBbc1 in the same assay as above.
Procedure, shortened: as §1
In the case of KKEKKPPKIPKKVYT, the “SPOT peptide array binding signal intensity” value is reported as 88.5.

These binders were tested against CaBem1-D1 in the same assay as above.
Procedure, shortened: as §1
In the case of KKEKKPPKIPKKVYT, the “SPOT peptide array binding signal intensity” value is reported as 28.

What follows are binders tested against CaBzz1-D1 in the same assay as above.
Procedure, shortened: as §1
KKEKKPPKIPKKVYT was tested, and the “SPOT peptide array binding signal intensity” value was 1950.

What follows are binders tested against CaBzz1-D2 in the same assay as above.
Procedure, shortened: as §1
In the case of KKEKKPPKIPKKVYT, the “SPOT peptide array binding signal intensity” value is reported as 2760.

The binders below were run against CaCyk3 in the same assay as above.
Procedure, shortened: as §1
With KKEKKPPKIPKKVYT the “SPOT peptide array binding signal intensity” value was at most 0.

The binders below were run against CaFus1 in the same assay as above.
Procedure, shortened: as §1
With KKEKKPPKIPKKVYT the “SPOT peptide array binding signal intensity” value was 99.

Each binder was assayed against CaHof1 in the same assay as above.
Procedure, shortened: as §1
KKEKKPPKIPKKVYT was tested, and the “SPOT peptide array binding signal intensity” value was 1.

Each binder was assayed against CaHse1 in the same assay as above.
Procedure, shortened: as §1
KKEKKPPKIPKKVYT was tested, and the “SPOT peptide array binding signal intensity” value was 110.

Each binder was assayed against CaLsb1 in the same assay as above.
Procedure, shortened: as §1
With KKEKKPPKIPKKVYT the “SPOT peptide array binding signal intensity” value was 0.25.

What follows are binders tested against CaLsb4 in the same assay as above.
Procedure, shortened: as §1
KKEKKPPKIPKKVYT was tested, and the “SPOT peptide array binding signal intensity” value was at most 0.

These binders were tested against CaMyo5 in the same assay as above.
Procedure, shortened: as §1
With KKEKKPPKIPKKVYT the “SPOT peptide array binding signal intensity” value was 1.5.
